Compounds without any hit were thinned out: in the full panel of roughly 79,000, 15% have a hit. Cut-off read from the data, not from the text of the source: active = growth inhibition above about 70%; inactive = the rest. Where a SMILES comes first, the peptide text is derived from it. The star is where a group is joined. Myristoyl = CCCCCCCCCCCCCC(=O)*
Legend:
[1] = NCI Yeast Anticancer Drug Screen. Data for the rad50 strain (AID 155);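 note: 0% = growth of vehicle-only cultures of the same strain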; settings: S. cerevisiae rad50 strain growth inhibition; at 50.0 µM; hits give high values
Procedure, shortened: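 Vehicle-treated cultures provide the reference for the growth inhibition reported for compound-exposed, repair-deficient yeast.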

[2] = NCI Yeast Anticancer Drug Screen. Data for the mec2-1 strain (AID 157); settings: S. cerevisiae mec2-1 strain, at 50.0 µM, hits give high values
Procedure, shortened: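 Growth inhibition is read against vehicle-treated controls after compound exposure of the mec2-1 yeast strain, which is defective in DNA damage repair or cell cycle control.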

[3] = NCI Yeast Anticancer Drug Screen. Data for the sgs1 mgt1 strain (AID 161);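 note: 0% = growth of cultures given vehicle only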; settings: S. cerevisiae sgs1 mgt1 strain, at 50.0 µM, hits give high values
Procedure, shortened: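 This yeast growth screen uses a strain with defined DNA-repair lesions; compound-treated growth is compared with vehicle-treated growth.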

[4] = NCI Yeast Anticancer Drug Screen. Data for the cln2 rad14 strain (AID 165);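 note: 0% = growth equal to vehicle treated cultures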; settings: S. cerevisiae cln2 rad14 strain, at 50.0 µM, hits give high values
Procedure, shortened: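 Growth inhibition, relative to vehicle-treated controls, is the read-out. The test organism is a yeast strain with defined genetic alterations, cln2 rad14.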

[5] = NCI Yeast Anticancer Drug Screen. Data for the bub3 strain (AID 167); settings: S. cerevisiae bub3 mutant strain, at 50.0 µM, hits give high values
Procedure, shortened: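 Mutant yeast screening strain plus compound; vehicle-treated cultures serve as the 0% inhibition reference.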

[6] = NCI Yeast Anticancer Drug Screen. Data for the mlh1 rad18 strain (AID 175); settings: S. cerevisiae mlh1 rad18 strain growth inhibition; at 50.0 µM; hits give high values
Procedure, shortened: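 Cells of a genetically altered yeast strain, deficient in DNA damage repair, were treated with compound. Their growth was then compared with that of vehicle-treated cultures to give inhibition.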

Measured: growth inhibition

O=C(Nc1ccccc1)c1cccn1-c1ccccc1
inactive: [1] 2.7% | [2] -13.1% | [3] 12.1% | [4] 13.5% | [5] -19% | [6] -2.95%

C[N+](C)(C)c1ccc2ccccc2n1
inactive: [1] -9.15% | [2] -1.6% | [3] -19.9% | [4] 1.15% | [5] -8.7% | [6] -2.7%

COc1ccc(C[C@H](N)C(=O)NC2C(CO)OC(n3cnc4c(N(C)C)ncnc43)C2O)cc1 (stereo not given in full)
inactive: [1] -1.7% | [2] -35.1% | [3] -18.4% | [4] -0.8% | [5] -26.9% | [6] -17.3%

CC(=O)OC/C=C1/CC[C@H]2[C@@H]3CCC4=CC(=O)CC[C@]4(C)[C@H]3[C@@H](O)C[C@]12C
inactive: [1] 26.4% | [2] -4.25% | [3] 8.65% | [4] -31.4% | [5] 13.4% | [6] 26.9%

Oc1ccc2c(c1)-c1ccccc1C2
inactive: [1] 38.8% | [2] 2.9% | [3] -4.5% | [4] 17.2% | [5] 37.3% | [6] 29.9%

Oc1ccccc1C=Nc1ccc(Cl)cn1
inactive: [1] 17.2% | [2] 15.2% | [3] 16.2% | [4] 21.6% | [5] 18.9% | [6] 20.8%

NC(CCc1ccc2c(c1)OCO2)C(=O)O (stereo not given)
inactive: [1] 5.35% | [2] -11.8% | [3] -3.55% | [4] -47% | [5] -5.8% | [6] 22.9%

N#CCCCCBr
inactive: [1] 12.4% | [2] 6.95% | [3] -4.2% | [4] -50.7% | [5] 15.6% | [6] 7.5%

Cc1cc(S(=O)(=O)Nc2nc(N)nc(N(C)C)n2)c(S)cc1Cl
inactive: [1] 1.4% | [2] -17.2% | [3] -3.5% | [4] 1.9% | [5] -46% | [6] 15.1%

NC(=O)CNC(=O)[C@@H]1CC(OCCC(=O)O)CN1C(=O)C1CCCN1C(=O)OCc1ccccc1 (stereo not given in full)
inactive: [1] 0.05% | [2] -0.8% | [3] 1.8% | [4] 6.25% | [5] 1.3% | [6] 6.75%

NC(=Nc1ccc([N+](=O)[O-])cc1)c1ccccc1
inactive: [1] 6.95% | [2] 1.6% | [3] -4.05% | [4] -11.9% | [5] 8.3% | [6] 9.65%

Cc1ccc(NC(=O)Nc2cccc(C(F)(F)F)c2)cc1NC(=O)Nc1cccc(C(F)(F)F)c1
inactive: [1] 2.75% | [2] 15% | [3] 31.9% | [4] 23.7% | [5] -6.6% | [6] 29.6%

O=C(/C=C/c1ccc(O)cc1)NCCc1c[nH]c2ccc(O)cc12
inactive: [1] 0.75% | [2] -10% | [3] 10% | [4] 8.35% | [5] -3.7% | [6] 7.75%

Cc1c(OC(C)C(=O)O)ccc2c(-c3ccccc3)cc(=O)oc12 (stereo not given)
inactive: [1] 2.95% | [2] 12.7% | [3] 23.9% | [4] 27.2% | [5] 5.9% | [6] 38.2%

CCCCCCCCCCCCCC(=O)NCC(=O)NC(CO)C(=O)NC(CO)C(=O)NC(CCCCN)C(=O)NC(CO)C(=O)NC(CCCCN)C(=O)N1CCCC1C(=O)NC(CCCCN)C(=O)NC(CC(=O)O)C(N)=O (stereo not given) (Myristoyl-GSSKSKPKD-NH2; configuration not given here)
inactive: [1] 7.25% | [2] -2.55% | [3] -3.9% | [4] 6.1% | [5] 10.3% | [6] 14%

O=C(NCc1ccccn1)c1ccccc1
inactive: [1] 17.5% | [2] 15.8% | [3] -4.45% | [4] -18.9% | [5] 17.1% | [6] 6.8%

CC(C)CCNCCC(C)C
inactive: [1] 35.7% | [2] 25.1% | [3] -2.85% | [4] -36.3% | [5] -14.9% | [6] 21.9%

O=C(OCC1OC(n2nc(SCc3ccccc3)c(=S)[nH]c2=O)C(OC(=O)c2ccccc2)C1OC(=O)c1ccccc1)c1ccccc1 (stereo not given)
inactive: [1] 1.05% | [2] 0.35% | [3] 14.2% | [4] -46.9% | [5] -5.7% | [6] 31.8%

Cc1nccn1C(C)c1ccccc1 (stereo not given)
inactive: [1] -9.8% | [2] -19.9% | [3] -16.2% | [4] -95.3% | [5] 0.35% | [6] -25.4%

CC1=C(C(=O)NCCc2ccccc2)CC(C(=O)NCCc2ccccc2)=C(C)N1
inactive: [1] -9.8% | [2] 6.4% | [3] 5.75% | [4] 14.5% | [5] -13.2% | [6] -32.1%

Reference: PubChem BioAssay (NCI)
